# A number with no mark means an inactive call. Results filed as inconclusive are left out. Entries that show only a call come without a potency. Calls of active or inactive are those of the source. Unless noted, calls follow the shape of the full dose curve.
# What was measured:
# [1] = Nuclear factor erythroid 2-related factor 2/antioxidant responsive element (Nrf2/ARE) small molecule agonists: qHTS cell viability counter screen in human keratinocytes (AID 1919968; active = well fitted curve in the direction sought with a large enough effect in the repeat runs; an effect the other way counts as inactive or inconclusive; also: nearly all actives have a fitted effect of over 55% in size)
# Outline: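 KeratinoSens cells (HaCaT keratinocytes stably carrying an ARE-luciferase reporter) were seeded at 1,500 cells/well and rested 5 h at 37 C/5% CO2. They were then exposed to compounds in DMSO for 23 h. Viability was read by CellTiter-Fluor fluorescence after 1 h.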
# [2] = Nuclear factor erythroid 2-related factor 2/antioxidant responsive element (Nrf2/ARE) small molecule agonists: luciferase reporter gene qHTS assay in human keratinocytes (AID 1919969); also: nearly all actives have a fitted effect of over 35% in size; also: potency is read from the fitted curve at half-maximal effect
# [3] = target: Gonadotropin-releasing hormone receptor (Homo sapiens) (UniProt P30968); experiment: Human gonadotropin-releasing hormone receptor (GnRHR) small molecule agonists, calcium flux assay in GnRHR-HEK293 cells (AID 1920063); also: nearly all actives have a fitted effect of over 35% in size
# Chain of Gonadotropin-releasing hormone receptor (Homo sapiens) (P30968 whole entry, looked up): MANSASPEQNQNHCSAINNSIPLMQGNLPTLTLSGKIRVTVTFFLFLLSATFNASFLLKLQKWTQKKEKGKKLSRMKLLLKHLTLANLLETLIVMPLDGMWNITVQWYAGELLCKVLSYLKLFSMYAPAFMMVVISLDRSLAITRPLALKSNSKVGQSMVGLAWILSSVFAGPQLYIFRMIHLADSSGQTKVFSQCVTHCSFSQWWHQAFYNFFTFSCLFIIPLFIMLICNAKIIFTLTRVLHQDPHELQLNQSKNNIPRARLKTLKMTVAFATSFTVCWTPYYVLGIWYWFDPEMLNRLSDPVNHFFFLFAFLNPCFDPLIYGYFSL
# Outline: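 HEK293 cells stably expressing human GnRHR were plated 18 h at 37 °C, loaded with calcium dye 1 h at 37 °C, then given compound in agonist mode; fluorescence (Ex/Em 480/540) read kinetically for 3 min at 1 s intervals.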
# [4] = target: KiSS-1 receptor (Homo sapiens) (UniProt Q969F8); experiment: Human kisspeptin (KISS1R) small molecule agonists, calcium flux assay in KISS1R-HEK293 cells (AID 1920064; active = well fitted curve in the direction sought with a large enough effect in the repeat runs; an effect the other way counts as inactive or inconclusive)
# Chain of KiSS-1 receptor (Homo sapiens) (Q969F8 whole entry, looked up): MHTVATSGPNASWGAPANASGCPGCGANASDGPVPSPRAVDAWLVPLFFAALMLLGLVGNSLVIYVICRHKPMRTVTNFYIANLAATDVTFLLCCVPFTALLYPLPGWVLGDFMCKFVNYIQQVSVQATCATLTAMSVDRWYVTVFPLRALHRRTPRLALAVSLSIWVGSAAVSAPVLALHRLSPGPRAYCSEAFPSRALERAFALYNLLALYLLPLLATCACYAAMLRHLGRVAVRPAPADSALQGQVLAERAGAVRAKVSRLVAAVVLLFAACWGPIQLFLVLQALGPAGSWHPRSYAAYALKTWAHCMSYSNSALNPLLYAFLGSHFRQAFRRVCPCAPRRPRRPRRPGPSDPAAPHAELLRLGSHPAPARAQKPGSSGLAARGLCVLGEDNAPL
# Outline: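 HEK293 cells stably expressing human KISS1R were plated 18 h at 37 °C, loaded with calcium dye for 1 h at 37 °C, then given compound by pin tool. Fluorescence (Ex/Em 480/540) was read kinetically for 3 min.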
# [5] = G protein-coupled receptor (GPCR) small molecule agonists, calcium flux assay: HEK293 wild type cell line counter screen (AID 1920065)
# Outline: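 Cells were plated and cultured 18 h at 37 C/5% CO2, then loaded with calcium dye for 1 h at 37 C. Compounds in DMSO were pin-transferred in agonist mode, and fluorescence (Ex/Em 480/540) was read kinetically for 3 min at 1 s intervals.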
# [6] = p53 small molecule agonists, cell-based qHTS assay with human liver microsomes: qHTS cell viability counter screen (AID 1963579); also: nearly all actives have a fitted effect of over 45% in size; also: potency is read from the fitted curve at half-maximal effect
# Outline: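 Tox21 library compounds, delivered from DMSO stocks, were tested on p53RE-bla cells together with 0.5 mg/mL human liver microsomes and 0.5 mg/mL NADPH (final) over 16 h at 37 C; CellTiter-Glo luminescence served as the cytotoxicity measure.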
# [7] = p53 small molecule agonists, cell-based qHTS assay with rat liver microsomes: qHTS cell viability counter screen (AID 1963580); also: nearly all actives have a fitted effect of over 45% in size
# Outline: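 Viability is assessed in parallel with the p53 reporter read: HCT-116 p53RE-bla cells receive compounds plus rat microsomes and NADPH (0.5 mg/mL final apiece), incubate 16 h at 37 C, and then CellTiter-Glo luminescence is recorded.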
# [8] = p53 small molecule agonists, cell-based qHTS assay: qHTS cell viability counter screen (AID 1963581); also: nearly all actives have a fitted effect of over 45% in size; also: potency is read from the fitted curve at half-maximal effect
# Outline: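 p53RE-bla HCT-116 cells were exposed to compounds for 16 h at 37 C; after the beta-lactamase FRET read in the same wells, CellTiter-Glo was added and luminescence (intracellular ATP) read after 30 min at room temperature.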
# [9] = cAMP Responsive Elements (CRE) small molecule agonists, cell-based qHTS assay (AID 1963590)
# Outline: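 CRE-bla HEK 293T cells in DMEM with 10% dialyzed FBS, NEAA, pyruvate and 25 mM HEPES were plated 18 h at 37 C/5% CO2, then exposed to compounds in DMSO for 3 h before LiveBLAzer B/G FRET substrate addition.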
# [10] = cAMP Responsive Elements (CRE) small molecule antagonists, cell-based qHTS assay (AID 1963591; active = well fitted inhibition curve with a large enough effect in the signal ratio in the repeat runs, not every such curve was filed as active; the % refers to the signal ratio)
# Outline: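 CRE-bla HEK293T cells were plated 18 h at 37 °C/5% CO2, pinned with compound in DMSO, then stimulated with NKH477 at 0.25 uM final for 3 h. LiveBLAzer B/G FRET substrate was added and plates incubated 2 h at room temperature.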
# [11] = target: Beta-2 adrenergic receptor (Homo sapiens) (UniProt P07550); experiment: Adrenergic beta2 receptor (ADRB2) small molecule antagonists, cell-based qHTS assay (AID 1963592); also: series mostly up to about 92 µM; nearly all actives have a fitted effect of over 50% in size
# Chain of Beta-2 adrenergic receptor (Homo sapiens) (P07550 whole entry, looked up): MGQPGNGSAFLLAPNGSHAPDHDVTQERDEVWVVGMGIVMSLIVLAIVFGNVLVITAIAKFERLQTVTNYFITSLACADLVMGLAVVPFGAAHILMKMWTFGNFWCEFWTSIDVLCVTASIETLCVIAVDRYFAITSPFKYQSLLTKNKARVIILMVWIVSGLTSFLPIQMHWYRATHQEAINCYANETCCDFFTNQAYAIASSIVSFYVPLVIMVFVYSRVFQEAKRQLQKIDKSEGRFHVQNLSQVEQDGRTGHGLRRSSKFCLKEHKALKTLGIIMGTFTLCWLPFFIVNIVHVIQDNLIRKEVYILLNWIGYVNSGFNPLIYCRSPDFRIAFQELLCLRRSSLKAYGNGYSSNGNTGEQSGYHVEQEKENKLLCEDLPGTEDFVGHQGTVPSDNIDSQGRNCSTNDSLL
# Outline: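 Cells (CHO, stable ADRB2 overexpression) incubated 18-20hr at 37C; compounds added from DMSO; agonist mix (1nM isoproterenol, 100uM IBMX, 25uM Ro-20-1724) added; 0.5hr RT; d2-cAMP and anti-cAMP-cryptate added; 1hr RT; 665/615 nm read.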
# [12] = target: D(2) dopamine receptor (Homo sapiens) (UniProt P14416); experiment: Dopamine D2 receptor (DRD2) small molecule agonists, cell-based qHTS assay (AID 1963594); also: nearly all actives have a fitted effect of over 35% in size; also: potency is read from the fitted curve at half-maximal effect
# Chain of D(2) dopamine receptor (Homo sapiens) (P14416 whole entry, looked up): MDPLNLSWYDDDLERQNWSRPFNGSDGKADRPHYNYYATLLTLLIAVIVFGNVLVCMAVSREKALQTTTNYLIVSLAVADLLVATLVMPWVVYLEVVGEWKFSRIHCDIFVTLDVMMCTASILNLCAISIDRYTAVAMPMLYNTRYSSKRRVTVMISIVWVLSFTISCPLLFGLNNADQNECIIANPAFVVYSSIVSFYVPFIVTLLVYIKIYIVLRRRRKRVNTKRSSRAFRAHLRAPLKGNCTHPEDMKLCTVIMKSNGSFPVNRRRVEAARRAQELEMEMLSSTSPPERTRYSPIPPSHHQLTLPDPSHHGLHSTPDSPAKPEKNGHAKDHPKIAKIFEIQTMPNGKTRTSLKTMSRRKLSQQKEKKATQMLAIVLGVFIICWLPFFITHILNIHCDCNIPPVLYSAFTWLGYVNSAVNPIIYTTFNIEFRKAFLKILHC
# Outline: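 HEK293 cells stably expressing human DRD2, pre-treated with PDE inhibitor Ro20-1724 (0.1 mM final) and compound 10 min at room temperature, then stimulated with NKH477 (200nM […]) for 30 min. cAMP read by HTRF (665/620 nm).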
# [13] = target: D(2) dopamine receptor (Homo sapiens) (UniProt P14416); experiment: Dopamine D2 receptor (DRD2) small molecule antagonists, cell-based qHTS assay (AID 1963595; active = well fitted inhibition curve with a large enough effect in the signal ratio in the repeat runs, with a control signal flat; the % refers to the signal ratio)
# Outline: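 HTRF cAMP read-out at 665 and 620 nm emission (340 nm excitation). Antagonist mode: compounds were tested against 12 nM quinpirole in DRD2-HEK293 cells, with 200 nM NKH477 raising cAMP and 0.1 mM Ro20-1724 blocking its breakdown.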
# [14] = target: Beta-2 adrenergic receptor (Homo sapiens) (UniProt P07550); experiment: Adrenergic beta2 receptor (ADRB2) small molecule agonists, cell-based qHTS assay (AID 1963593);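 also: CHO cells stably overexpressing human ADRB2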
# Outline: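 CHO cells stably over-expressing ADRB2 were plated overnight at 37C, then dosed with compounds plus a stimulation mix containing 100uM IBMX and 25uM Ro-20-1724 for 0.5hr at room temperature. cAMP was measured by HTRF competition, 1hr.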
# [15] = p53 small molecule agonists, cell-based qHTS assay (AID 1963582; active = well fitted activation curve with a large enough effect in the signal ratio in the repeat runs, not every such curve was filed as active; the % refers to the signal ratio)
# Outline: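 p53RE-bla beta-lactamase reporter cells rested 5 h at 37 C/5% CO2, then received compounds in DMSO by pin transfer and were incubated 16 h at 37 C. LiveBLAzer B/G FRET substrate was loaded for 2 h at room temperature before fluorescence reading.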
# [16] = target: 5-hydroxytryptamine receptor 2A (Homo sapiens) (UniProt P28223); experiment: 5-hydroxytryptamine receptor 2A (HTR2A) small molecule antagonists, cell-based qHTS assay (AID 1963586); also: nearly all actives have a fitted effect of over 45% in size
# Chain of 5-hydroxytryptamine receptor 2A (Homo sapiens) (P28223 whole entry, looked up): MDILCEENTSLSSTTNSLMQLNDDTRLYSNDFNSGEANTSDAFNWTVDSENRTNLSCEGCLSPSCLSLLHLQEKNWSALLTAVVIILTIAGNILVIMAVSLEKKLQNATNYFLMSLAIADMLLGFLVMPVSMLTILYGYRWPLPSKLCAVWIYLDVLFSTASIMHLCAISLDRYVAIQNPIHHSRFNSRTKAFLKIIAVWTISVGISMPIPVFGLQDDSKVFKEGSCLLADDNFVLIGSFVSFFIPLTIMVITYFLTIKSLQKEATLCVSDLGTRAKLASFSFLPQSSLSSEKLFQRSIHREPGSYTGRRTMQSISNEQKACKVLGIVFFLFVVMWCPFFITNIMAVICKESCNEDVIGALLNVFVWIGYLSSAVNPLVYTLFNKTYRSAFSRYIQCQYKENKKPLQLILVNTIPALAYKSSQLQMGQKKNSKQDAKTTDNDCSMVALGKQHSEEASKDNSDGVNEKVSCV
# Outline: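 Antagonist-mode intracellular calcium assay: DOI (4 nM) added after 5 min compound pre-incubation at room temperature to dye-loaded HTR2A-CHO cells. Fluorescence followed for 3 min, sampled every second.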
# [17] = target: 5-hydroxytryptamine receptor 2A (Homo sapiens) (UniProt P28223); experiment: 5-hydroxytryptamine receptor 2A (HTR2A) small molecule agonists, cell-based qHTS assay (AID 1963587); also: nearly all actives have a fitted effect of over 30% in size
# Outline: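 CHO cells stably expressing human HTR2A, plated 18 h, loaded with calcium dye 1 h at 37 C. Agonist mode: compounds added and intracellular calcium fluorescence recorded kinetically for 2 min at 1 sec intervals.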
# [18] = target: Muscarinic acetylcholine receptor M1 (Homo sapiens) (UniProt P11229); experiment: Cholinergic receptor muscarinic 1 (CHRM1) small molecule antagonists, cell-based qHTS assay (AID 1963588); also: nearly all actives have a fitted effect of over 40% in size
# Chain of Muscarinic acetylcholine receptor M1 (Homo sapiens) (P11229 whole entry, looked up): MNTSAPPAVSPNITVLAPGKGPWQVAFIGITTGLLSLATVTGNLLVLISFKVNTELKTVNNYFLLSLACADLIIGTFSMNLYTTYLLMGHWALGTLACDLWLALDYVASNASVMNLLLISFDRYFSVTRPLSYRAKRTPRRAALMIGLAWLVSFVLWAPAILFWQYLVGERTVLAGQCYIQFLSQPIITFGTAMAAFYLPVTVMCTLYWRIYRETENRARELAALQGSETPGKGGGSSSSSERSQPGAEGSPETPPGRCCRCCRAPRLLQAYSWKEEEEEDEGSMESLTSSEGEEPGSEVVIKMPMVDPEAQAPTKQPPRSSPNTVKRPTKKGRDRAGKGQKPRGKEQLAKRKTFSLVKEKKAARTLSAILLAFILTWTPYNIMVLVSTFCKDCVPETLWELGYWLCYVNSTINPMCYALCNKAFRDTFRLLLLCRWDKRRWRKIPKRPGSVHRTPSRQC
# Outline: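 CHRM1-CHO calcium-flux assay, antagonist mode. Cells were seeded 18 h, dye-loaded 1 h at 37 C and given compound for 5 min at RT, then acetylcholine was added at 50nM. FDSS fluorescence was read 3 min; 15 concentrations, three runs.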
# [19] = target: Muscarinic acetylcholine receptor M1 (Homo sapiens) (UniProt P11229); experiment: Cholinergic receptor muscarinic 1 (CHRM1) small molecule agonists, cell-based qHTS assay (AID 1963589); also: nearly all actives have a fitted effect of over 35% in size
# Outline: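 CHO cells stably expressing human CHRM1, seeded 18 h at 37 C/5% CO2, dye-loaded 1 h at 37 C, then given compound in agonist mode; intracellular calcium fluorescence read kinetically at 1 s intervals. Fifteen concentrations, three independent runs.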
compound,measurement,setting,value
CC(C)CO,Potency,[1],inactive
same,Potency,[2],inactive
same,Potency,[3],inactive
same,Potency,[4],inactive
same,Potency,[5],inactive
same,Potency,[6],inactive
same,Potency,[7],inactive
same,Potency,[8],inactive
same,Potency,[9],inactive
same,Potency,[10],inactive
same,Potency,[11],inactive
same,Potency,[12],inactive
same,Potency,[13],inactive
Cc1onc(-c2ccccc2Cl)c1C(=O)N[C@@H]1C(=O)N2[C@@H]1SC(C)(C)[C@@H]2C(=O)O,Potency,[1],inactive
same,Potency,[2],inactive
same,Potency,[3],inactive
same,Potency,[4],inactive
same,Potency,[5],inactive
same,Potency,[6],inactive
same,Potency,[7],inactive
same,Potency,[8],inactive
same,Potency,[9],inactive
same,Potency,[10],inactive
same,Potency,[11],inactive
same,Potency,[14],inactive
same,Potency,[12],inactive
same,Potency,[13],inactive
C/C(=C\c1ccc(C(=O)O)cc1)c1ccc2c(c1)C(C)(C)CCC2(C)C,Potency,[1],inactive
same,Potency,[2],inactive
same,Potency,[3],inactive
same,Potency,[4],inactive
same,Potency,[5],inactive
same,Potency,[6],inactive
same,Potency,[7],inactive
same,Potency,[15],inactive
same,Potency,[16],inactive
same,Potency,[17],inactive
same,Potency,[18],inactive
same,Potency,[19],inactive
same,Potency,[9],inactive
same,Potency,[10],inactive
same,Potency,[11],inactive
same,Potency,[12],inactive
same,Potency,[13],inactive
Cn1c(=O)c2c(ncn2CC2OCCO2)n(C)c1=O,Potency,[1],inactive
same,Potency,[2],inactive
same,Potency,[3],inactive
same,Potency,[4],inactive
same,Potency,[5],inactive
same,Potency,[6],inactive
same,Potency,[7],inactive
same,Potency,[8],inactive
same,Potency,[9],inactive
same,Potency,[10],inactive
same,Potency,[11],inactive
same,Potency,[14],inactive
same,Potency,[12],inactive
same,Potency,[13],inactive
O=C(O)Cc1cc(I)c(Oc2cc(I)c(O)c(I)c2)c(I)c1,Potency,[1],inactive
same,Potency,[2],30 µM (active)
same,Potency,[3],inactive
same,Potency,[4],inactive
same,Potency,[5],inactive
same,Potency,[6],17.9 µM (active)
same,Potency,[7],inactive
same,Potency,[8],22.5 µM (active)
same,Potency,[19],inactive
same,Potency,[11],inactive
same,Potency,[12],inactive
same,Potency,[13],inactive
CC1CN(c2cc3c(cc2F)c(=O)c(C(=O)O)cn3-c2ccc(F)cc2F)CCN1 (stereo not given),"activity change, negative = cytotoxicity",[1],6.63% [at 8.39 µM]
same,"activity, positive = activation",[2],4.55% [at 8.39 µM]
same,activity change,[3],"-0.555% [at 5.22 µM, hits give high values]"
same,activation,[4],3.09% [at 6.97 µM]
same,activation,[5],0.9% [at 5.23 µM]
same,"activity change, negative = cytotoxicity",[6],1.1% [at 5.99 µM]
same,"activity change, negative = cytotoxicity",[7],-0.821% [at 5.99 µM]
same,"activity change, negative = cytotoxicity",[8],22.9% [at 5.99 µM]
same,activation,[9],-2.24% [at 8.39 µM]
same,"activity change, negative = inhibition",[11],4.5% [at 8.39 µM]
same,activation,[14],1.31% [at 8.39 µM]
same,activation,[12],-7.78% [at 8.39 µM]
same,"activity change, negative = inhibition",[13],-0.708% [at 8.38 µM]
CC(C)C[C@H]1C(=O)N2CCC[C@H]2[C@]2(O)O[C@](NC(=O)[C@@H]3C=C4c5cccc6[nH]c(Br)c(c56)C[C@H]4N(C)C3)(C(C)C)C(=O)N12,Potency,[1],inactive
same,Potency,[2],inactive
same,Potency,[3],inactive
same,Potency,[4],inactive
same,Potency,[5],inactive
same,Potency,[6],inactive
same,Potency,[7],inactive
same,Potency,[8],inactive
same,Potency,[9],inactive
same,Potency,[10],inactive
same,Potency,[12],0.0923 µM (active)
same,Potency,[13],inactive
